From PubChem BioAssay (NCATS)
Results filed as inconclusive are left out. The source made the active and inactive calls. Unless noted, calls come from the whole dose curve; as a rule, active = well fitted curve in either direction with a large enough effect (not every such curve was filed as active); inconclusive = small, poorly fitted or top-dose-only effect, or another doubt; inactive = flat fitted curve, though single readings scatter.

Experiments:
[1] = target: Lysosomal acid glucosylceramidase (Homo sapiens) (UniProt P04062); assay: Glucocerebrosidase-p2 (AID 348; in the data active = potency below about 10 µM; note: potency is the fitted concentration of half-maximal effect); conditions: purified GBA, blue fluorogenic substrate, 40 min
Sequence of Lysosomal acid glucosylceramidase (Homo sapiens) (P04062 whole entry, looked up): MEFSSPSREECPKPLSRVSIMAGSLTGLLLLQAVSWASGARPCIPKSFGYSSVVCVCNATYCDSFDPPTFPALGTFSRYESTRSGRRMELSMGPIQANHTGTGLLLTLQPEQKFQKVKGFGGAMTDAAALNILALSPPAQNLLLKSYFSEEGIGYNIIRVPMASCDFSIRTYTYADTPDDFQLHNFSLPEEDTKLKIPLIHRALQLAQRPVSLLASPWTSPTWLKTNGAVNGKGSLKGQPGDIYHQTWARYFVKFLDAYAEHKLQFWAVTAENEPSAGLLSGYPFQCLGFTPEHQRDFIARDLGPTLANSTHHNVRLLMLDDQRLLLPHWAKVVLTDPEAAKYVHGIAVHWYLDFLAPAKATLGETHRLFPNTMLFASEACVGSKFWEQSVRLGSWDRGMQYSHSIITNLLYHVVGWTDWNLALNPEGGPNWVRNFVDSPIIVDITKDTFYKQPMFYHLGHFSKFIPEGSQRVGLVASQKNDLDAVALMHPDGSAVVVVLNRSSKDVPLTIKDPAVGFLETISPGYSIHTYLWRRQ
How it was run: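 Normal human glucocerebrosidase (0.2 nM) with blue fluorogenic substrate (80 uM final) in citrate/phosphate pH 5.9 with 10mM sodium taurocholate, 0.01% tween-20; 40 min RT, NaOH/glycine stop; fluorescence Ex 365/Em 440; AC50 from a titration from 0.6 nM upwards.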

[2] = AP1 Signaling Pathway (AID 357); conditions: ME-180 AP-1-bla reporter, EGF-induced, beta-lactamase ratio, 5 h; at 7.69 µM (top of the series) unless noted;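 note: ME-180 reporter cells stimulated with EGF at its EC50 level; % is set by controls: 0 for no effect and ±100 for the full control effect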
How it was run: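 First, ME-180 AP-1-bla cells were cultured overnight at 37 °C in low-serum Opti-MEM. Next, titrated compounds with EC50 EGF were incubated 5 hours. Finally, CCF4 was added for 2.5 hours and the 460/530 nm ratio recorded.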

[3] = target: Cytochrome P450 1A2 (Homo sapiens) (UniProt P05177); assay: p450-cyp1a2 (AID 410; calls by dose curve; note: potency is the fitted concentration of half-maximal effect;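 for activity change, negative = inhibition: -100% = full effect of reference inhibitor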); conditions: recombinant CYP1A2, luciferin-ME demethylation, luminescence; series mostly up to 11.4 µM
Sequence of Cytochrome P450 1A2 (Homo sapiens) (P05177 whole entry, looked up): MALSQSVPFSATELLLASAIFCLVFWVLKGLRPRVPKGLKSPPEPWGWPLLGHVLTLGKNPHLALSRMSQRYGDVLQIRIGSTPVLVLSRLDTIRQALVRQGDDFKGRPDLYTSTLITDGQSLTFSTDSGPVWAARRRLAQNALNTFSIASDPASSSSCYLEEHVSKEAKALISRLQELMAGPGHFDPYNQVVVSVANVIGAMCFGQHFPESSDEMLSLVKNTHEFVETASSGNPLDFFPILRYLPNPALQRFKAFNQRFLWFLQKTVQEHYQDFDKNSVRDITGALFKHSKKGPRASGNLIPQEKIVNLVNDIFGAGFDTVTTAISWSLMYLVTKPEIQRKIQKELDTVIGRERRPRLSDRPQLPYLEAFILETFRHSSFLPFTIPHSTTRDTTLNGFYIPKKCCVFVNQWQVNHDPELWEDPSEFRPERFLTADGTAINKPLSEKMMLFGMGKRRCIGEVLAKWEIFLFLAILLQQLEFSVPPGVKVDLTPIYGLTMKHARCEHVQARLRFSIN
How it was run: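 Luminescent demethylation readout: Luciferin-ME (100uM, equal to Km) turned over by 20nM CYP1A2 for 60 min at room temperature after NADPH regeneration addition, following 10 min compound preincubation. Normalization used 57 uM furafylline as full inhibition.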

[4] = NFAT Signaling Pathway (AID 444); conditions: Jurkat NFAT-bla M1, carbachol, beta-lactamase ratio, 5 h; at 7.69 µM (top of the series) unless noted;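 note: carbachol stimulus at about its EC50 of 1 µM final; % is set by controls: 0 for no effect and ±100 for the full control effect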
How it was run: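 Read-out: CCF4 FRET ratio (460 nm/530 nm) after 1 h RT dye loading, used for %activity and AC50 from titration series. Cells: Jurkat NFAT-β-lactamase/M1 line, treated with compound plus 1 uM carbachol for 5 h, 37 °C.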

[5] = Stat Signaling Pathway (AID 446); conditions: ME-180 SIE beta-lactamase reporter, IL-6 stimulated, 5 h; at 7.69 µM (top of the series) unless noted;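 note: ME-180 cervical cancer cells given 40 pM IL-6 alongside compound; SIE-controlled beta-lactamase reporter measured as 460/530 nm FRET emission ratio; % is set by controls: 0 for no effect and ±100 for the full control effect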
How it was run: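 Overnight-plated ME-180 cells bearing a STAT Inducible Element beta-lactamase reporter; 5 h co-exposure to compound and 40 pM IL-6; values normalized to 300 pM IL-6 and 125 nM JAK inhibitor controls.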

[6] = target: Glucocorticoid receptor (Homo sapiens) (UniProt P04150); assay: GR-GFP Redistribution (AID 450;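 active = compounds whose dose series gives a full or clear partial fitted curve of increased nuclear translocation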; note: potency is the fitted concentration of half-maximal effect); conditions: U2OS GR-GFP nuclear translocation, laser cytometry, 2 h
Sequence of Glucocorticoid receptor (Homo sapiens) (P04150 whole entry, looked up, the tested form may be a part): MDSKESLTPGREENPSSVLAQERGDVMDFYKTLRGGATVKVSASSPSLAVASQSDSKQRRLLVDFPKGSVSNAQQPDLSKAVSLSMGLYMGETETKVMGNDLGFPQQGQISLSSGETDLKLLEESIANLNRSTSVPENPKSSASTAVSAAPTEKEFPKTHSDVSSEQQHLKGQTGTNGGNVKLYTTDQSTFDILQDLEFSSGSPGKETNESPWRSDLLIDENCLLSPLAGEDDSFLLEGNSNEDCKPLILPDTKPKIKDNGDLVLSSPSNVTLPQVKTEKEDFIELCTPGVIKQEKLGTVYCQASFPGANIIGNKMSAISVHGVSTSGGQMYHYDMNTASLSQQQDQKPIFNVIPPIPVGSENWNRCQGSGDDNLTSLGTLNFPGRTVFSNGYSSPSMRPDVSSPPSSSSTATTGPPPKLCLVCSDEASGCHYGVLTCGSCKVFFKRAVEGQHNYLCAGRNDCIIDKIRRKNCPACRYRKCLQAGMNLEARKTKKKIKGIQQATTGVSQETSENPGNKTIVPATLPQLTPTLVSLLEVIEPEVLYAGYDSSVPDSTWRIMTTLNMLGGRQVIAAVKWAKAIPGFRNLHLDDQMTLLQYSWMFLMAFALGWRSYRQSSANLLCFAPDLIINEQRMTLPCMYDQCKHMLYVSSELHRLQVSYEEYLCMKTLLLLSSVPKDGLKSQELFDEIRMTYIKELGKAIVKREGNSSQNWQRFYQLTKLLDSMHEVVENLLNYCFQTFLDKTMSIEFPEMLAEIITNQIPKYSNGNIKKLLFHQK

[7] = target: Glucocorticoid receptor (Homo sapiens) (UniProt P04150); assay: GR-EFC Redistribution (AID 451; calls by dose curve; note: potency is the fitted concentration of half-maximal effect); conditions: CHO-K1 GR-EFC translocation, beta-gal luminescence, 2 h
How it was run: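 Translocation of GR-ED fusion to nuclear EA restores b-gal, read by luminescence after 1 h room-temperature detection. Engineered CHO-K1 biosensor cells, 1,000/well, exposed 2 h at 37 C to titrations up to 46 uM final.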

[8] = target: Mitogen-activated protein kinase 10 (Mus musculus) (UniProt Q61831); assay: JNK3 AlphaScreen Assay (AID 530); conditions: JNK3 lysate, c-Jun phosphorylation; series mostly up to 11.4 µM;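 note: kinase came from lysate of stimulated human HepG2 cells; signal reports phosphorylation of biotinylated GST-cJun 1-79 at Ser73 with 10 µM ATP; % is set by controls: 0 for no effect and ±100 for the full control effect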
How it was run: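 qHTS titrations with 15 min compound pre-incubation before adding ATP (10 uM final). Read-out: AlphaScreen of Ser73-phosphorylated biotin-GST-cJun using HepG2 lysate JNK3 activated by IL-1β and TNFα.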

[9] = target: 3',5'-cyclic-AMP phosphodiesterase 4B (Homo sapiens) (UniProt Q07343); assay: qHTS Assay for Inhibitors of PDE-IV (AID 607; active = well fitted activation curve with a large enough effect in the main read-out, with a control signal flat, not every such curve was filed as active; note: % of control where 0% means no effect); conditions: HEK293 ACTOne CNG channel cells, membrane potential fluorescence; series mostly up to 22.9 µM
Sequence of 3',5'-cyclic-AMP phosphodiesterase 4B (Homo sapiens) (Q07343 whole entry, looked up): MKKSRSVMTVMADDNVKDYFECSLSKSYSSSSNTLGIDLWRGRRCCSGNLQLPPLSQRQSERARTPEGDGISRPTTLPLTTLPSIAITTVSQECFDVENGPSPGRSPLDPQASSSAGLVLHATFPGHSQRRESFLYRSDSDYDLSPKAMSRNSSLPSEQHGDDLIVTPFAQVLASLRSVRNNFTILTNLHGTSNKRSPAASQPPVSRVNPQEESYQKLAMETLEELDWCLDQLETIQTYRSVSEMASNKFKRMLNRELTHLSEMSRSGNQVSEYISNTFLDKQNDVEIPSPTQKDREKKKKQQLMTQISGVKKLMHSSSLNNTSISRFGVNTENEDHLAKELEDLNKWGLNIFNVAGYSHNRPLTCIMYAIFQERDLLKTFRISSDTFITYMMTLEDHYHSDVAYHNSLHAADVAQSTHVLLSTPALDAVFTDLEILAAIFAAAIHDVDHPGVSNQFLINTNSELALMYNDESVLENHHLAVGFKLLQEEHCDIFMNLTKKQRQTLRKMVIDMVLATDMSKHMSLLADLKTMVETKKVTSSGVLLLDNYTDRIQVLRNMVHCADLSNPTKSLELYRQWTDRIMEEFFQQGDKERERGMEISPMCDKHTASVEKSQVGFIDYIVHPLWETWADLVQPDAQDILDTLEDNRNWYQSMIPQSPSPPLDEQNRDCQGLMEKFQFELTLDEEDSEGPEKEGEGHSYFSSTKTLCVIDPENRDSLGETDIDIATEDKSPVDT
How it was run: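 Live HEK293 cells with a modified cyclic nucleotide-gated (CNG) channel report intracellular cAMP via membrane-potential dye fluorescence (ex 535/em 590 nm). Endogenous PDE-IV was targeted. Compounds were tested at up to 22.9 uM final; RO 20-1724 100 uM served as control.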

[10] = target: Cytochrome P450 2C9 (Homo sapiens) (UniProt P11712); assay: qHTS Assay for Inhibitors and Substrates of Cytochrome P450 2C9 (AID 883; active = well fitted curve in the direction sought with a large enough effect; an effect the other way counts as inactive or inconclusive; note: nearly all actives have a fitted effect of over 60% in size; note: potency is the fitted concentration of half-maximal effect); conditions: recombinant CYP2C9, luciferin-H luminescence, 60 min; series mostly up to 11.4 µM
Sequence of Cytochrome P450 2C9 (Homo sapiens) (P11712 whole entry, looked up): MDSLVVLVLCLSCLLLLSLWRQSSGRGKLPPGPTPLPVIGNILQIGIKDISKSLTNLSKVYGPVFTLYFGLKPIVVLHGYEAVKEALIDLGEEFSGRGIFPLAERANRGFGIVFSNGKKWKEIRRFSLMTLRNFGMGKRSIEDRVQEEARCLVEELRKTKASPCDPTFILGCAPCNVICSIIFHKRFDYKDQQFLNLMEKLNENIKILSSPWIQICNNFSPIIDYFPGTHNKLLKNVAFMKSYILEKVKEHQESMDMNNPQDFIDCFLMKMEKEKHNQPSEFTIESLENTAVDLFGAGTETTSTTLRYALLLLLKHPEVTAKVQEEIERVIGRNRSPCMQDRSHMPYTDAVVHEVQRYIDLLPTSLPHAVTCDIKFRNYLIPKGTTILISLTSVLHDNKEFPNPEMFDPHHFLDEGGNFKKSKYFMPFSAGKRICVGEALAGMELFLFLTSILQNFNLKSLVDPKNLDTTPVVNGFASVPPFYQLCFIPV
How it was run: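 Luminescent read-out of deoxyluciferin hydroxylation, normalized to 57uM sulphaphenazole (AC100). Reaction: 10nM enzyme, 100uM Luciferin-H (equal to KM), 25mM KPO4, 10 min compound preincubation, then 60 min with NADPH regeneration, both at 37C.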

[11] = target: Cytochrome P450 2C19 (Homo sapiens) (UniProt P33261); assay: qHTS Assay for Inhibitors and Substrates of Cytochrome P450 2C19 (AID 899; active = well fitted curve in the direction sought with a large enough effect; an effect the other way counts as inactive or inconclusive; note: nearly all actives have a fitted effect of over 60% in size; note: potency is the fitted concentration of half-maximal effect); conditions: recombinant CYP2C19, luciferin-H EGE luminescence; series mostly up to 11.4 µM
Sequence of Cytochrome P450 2C19 (Homo sapiens) (P33261 whole entry, looked up): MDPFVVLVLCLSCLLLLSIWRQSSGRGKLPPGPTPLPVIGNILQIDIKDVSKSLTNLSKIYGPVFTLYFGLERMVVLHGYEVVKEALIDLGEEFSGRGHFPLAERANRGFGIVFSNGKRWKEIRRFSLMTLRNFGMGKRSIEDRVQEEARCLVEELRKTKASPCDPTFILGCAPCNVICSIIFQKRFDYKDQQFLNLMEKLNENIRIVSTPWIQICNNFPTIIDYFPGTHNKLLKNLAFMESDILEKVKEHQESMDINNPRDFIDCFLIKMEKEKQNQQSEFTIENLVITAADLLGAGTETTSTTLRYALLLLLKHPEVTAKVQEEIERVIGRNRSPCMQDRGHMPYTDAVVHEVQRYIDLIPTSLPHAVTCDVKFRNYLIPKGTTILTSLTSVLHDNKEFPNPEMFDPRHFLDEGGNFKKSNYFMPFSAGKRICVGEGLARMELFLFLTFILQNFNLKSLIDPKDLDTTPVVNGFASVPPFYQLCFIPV
How it was run: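 Luminescence readout of luciferin formed from 10uM Luciferin-H EGE (KM level) by 5 nM CYP2C19 in 50mM KPO4. 60 min NADPH-driven reaction at 37C after 10 min compound preincubation; data scaled to 57uM ketoconazole inhibition.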

[12] = target: Cytochrome P450 2D6 (Homo sapiens) (UniProt P10635); assay: qHTS Assay for Inhibitors and Substrates of Cytochrome P450 2D6 (AID 891; active = well fitted curve in the direction sought with a large enough effect; an effect the other way counts as inactive or inconclusive; note: nearly all actives have a fitted effect of over 60% in size; note: potency is the fitted concentration of half-maximal effect); conditions: recombinant CYP2D6, luciferin-ME EGE luminescence; series mostly up to 11.4 µM
Sequence of Cytochrome P450 2D6 (Homo sapiens) (P10635 whole entry, looked up): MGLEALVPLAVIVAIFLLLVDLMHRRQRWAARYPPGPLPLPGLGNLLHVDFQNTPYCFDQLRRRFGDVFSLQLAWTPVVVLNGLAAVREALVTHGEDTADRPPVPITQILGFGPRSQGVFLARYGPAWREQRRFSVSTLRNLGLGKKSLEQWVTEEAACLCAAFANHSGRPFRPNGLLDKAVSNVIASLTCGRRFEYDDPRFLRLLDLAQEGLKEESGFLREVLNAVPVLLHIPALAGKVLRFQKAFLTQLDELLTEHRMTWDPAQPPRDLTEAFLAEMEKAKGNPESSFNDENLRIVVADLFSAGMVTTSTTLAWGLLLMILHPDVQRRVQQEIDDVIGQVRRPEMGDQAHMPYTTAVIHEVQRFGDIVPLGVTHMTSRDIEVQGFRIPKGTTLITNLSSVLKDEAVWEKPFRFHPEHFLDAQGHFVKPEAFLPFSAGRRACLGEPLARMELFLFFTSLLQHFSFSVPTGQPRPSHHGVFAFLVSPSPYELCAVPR
How it was run: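 Luminescent read-out of luciferin formed by 5 nM human CYP2D6 demethylating 30 uM Luciferin-ME EGE (Km level) over 60 min at room temperature after NADPH regeneration addition. Data normalized to full inhibition by 1.43 uM quinidine.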

[13] = target: Cytochrome P450 3A4 (Homo sapiens) (UniProt P08684); assay: qHTS Assay for Activators of Cytochrome P450 3A4 (AID 885; active = well fitted curve in the direction sought with a large enough effect; an effect the other way counts as inactive or inconclusive; note: nearly all actives have a fitted effect of over 65% in size); conditions: recombinant CYP3A4, Luciferin-PPXE luminescence, 60 min; series mostly up to 11.4 µM
Sequence of Cytochrome P450 3A4 (Homo sapiens) (P08684 whole entry, looked up): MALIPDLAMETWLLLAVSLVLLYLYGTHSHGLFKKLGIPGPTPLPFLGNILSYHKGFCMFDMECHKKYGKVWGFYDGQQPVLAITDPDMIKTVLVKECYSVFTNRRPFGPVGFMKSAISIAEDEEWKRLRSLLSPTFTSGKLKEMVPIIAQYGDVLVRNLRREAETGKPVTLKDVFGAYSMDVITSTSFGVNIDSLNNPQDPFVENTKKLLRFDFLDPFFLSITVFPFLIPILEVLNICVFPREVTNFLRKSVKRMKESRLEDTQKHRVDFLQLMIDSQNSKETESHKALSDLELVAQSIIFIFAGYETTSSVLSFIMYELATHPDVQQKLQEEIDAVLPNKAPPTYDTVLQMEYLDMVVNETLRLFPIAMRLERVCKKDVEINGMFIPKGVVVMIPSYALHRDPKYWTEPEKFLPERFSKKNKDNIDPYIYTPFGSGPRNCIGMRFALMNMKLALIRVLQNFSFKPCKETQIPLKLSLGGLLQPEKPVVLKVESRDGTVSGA
How it was run: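 Using 20nM recombinant human CYP3A4 in potassium phosphate (200mM), substrate Luciferin-PPXE at 25uM, luminescent luciferin detection followed a 60-min RT NADPH reaction; data scaled to 57 uM ketoconazole.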

[14] = qHTS Assay for Identification of Small Molecule Agonists for Hypoxia Response Element Signaling Pathway (AID 914; active = well fitted activation curve with a large enough effect in the signal ratio, with a control signal flat, not every such curve was filed as active; the % refers to the signal ratio; note: % of control where 0% means no effect); conditions: ME-180 (cervical carcinoma) HRE-bla reporter, beta-lactamase ratio, CoCl2, 17 h; activation: stronger effect = higher value
How it was run: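 Positive modulation of EC50 CoCl2-induced hypoxia response element signaling is measured in ME-180 cells with a beta-lactamase reporter. Compounds are titrated, incubation runs 17 hours, and %Activity derives from the blue/green ratio.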

Nc1ncnc2nc[nH]c12.Nc1ncnc2nc[nH]c12.[Cl][Pt]([Cl])([Cl])[Cl]
inactive: Potency [1] > 11.4 µM | activity change, negative = inhibition [2] -1.02% | activity change, negative = inhibition [3] 13.2% [at 2.29 µM] | activity change, negative = inhibition [4] 4.22% | activity, negative = inhibition [5] -3.14% | Potency [6] > 46 µM | Potency [7] > 9.22 µM | Potency [8] | Potency [9] | Potency [10] | Potency [11]

N#CNC(N)=Nc1ccc(Cl)cc1
active: Potency [3] 3.98 µM
inactive: Potency [1] > 11.4 µM | activity change, negative = inhibition [2] 5.32% | activity change, negative = inhibition [4] 2.31% | activity, negative = inhibition [5] -1.86% | Potency [6] > 46 µM | Potency [7] > 9.22 µM | Potency [8] | Potency [9] | Potency [10] | Potency [12] | Potency [11]

O=C1CNCCCN2CCN(CCCNCC(=O)Nc3ccc(cc3)S(=O)(=O)c3ccc(cc3)NC(=O)CNCCCN3CCN(CCCNCC(=O)Nc4ccc(cc4)S(=O)(=O)c4ccc(cc4)N1)CC3)CC2
inactive: Potency [1] > 11.4 µM | activity change, negative = inhibition [2] -2.18% | Potency [3] | activity change, negative = inhibition [4] 13.1% | activity, negative = inhibition [5] -11% | Potency [6] > 46 µM | Potency [7] > 9.22 µM | Potency [8] | Potency [9] | Potency [10] | Potency [12] | Potency [11]

O=c1[nH]c(SCc2c(Cl)c(Cl)c(Cl)c(Cl)c2Cl)nc(=S)[nH]1
inactive: Potency [1] > 11.4 µM | activity change, negative = inhibition [2] 6.9% | activity change, negative = inhibition [4] 13.5% | activity, negative = inhibition [5] -6.17% | Potency [6] > 46 µM | Potency [7] > 9.22 µM | Potency [8] | Potency [9] | Potency [13]
active: Potency [3] 1 µM | Potency [10] 1.26 µM

CC(C)CO[C@H](c1ccc2c(c1)OCO2)[C@H](C)Br
active: Potency [3] 0.631 µM | Potency [10] 2 µM | Potency [11] 0.0631 µM
inactive: Potency [1] > 11.4 µM | activity change, negative = inhibition [2] -13.4% | activity change, negative = inhibition [4] -8.77% | activity, negative = inhibition [5] 7% | Potency [6] > 46 µM | Potency [7] > 9.22 µM | Potency [8] | Potency [9] | Potency [13]

Oc1ccc(Cc2nccc3cc(O)c(O)cc23)cc1O
inactive: Potency [1] > 11.4 µM | activity change, negative = inhibition [2] -6.37% | activity change, negative = inhibition [4] 7.28% | activity, negative = inhibition [5] -2.43% | Potency [6] > 46 µM | Potency [7] > 9.22 µM | Potency [8] | Potency [9] | Potency [10]
active: Potency [3] 5.01 µM | Potency [12] 1.26 µM

COc1ccc([C@@H](Nc2ccccn2)c2cc(C(C)(C)C)cc(C(C)(C)C)c2O)cc1
active: Potency [10] 2.51 µM | Potency [11] 2.51 µM
inactive: Potency [1] > 11.4 µM | activity change, negative = inhibition [2] -15.8% | activity change, negative = inhibition [3] 1.2% [at 2.29 µM] | activity change, negative = inhibition [4] -8.5% | activity, negative = inhibition [5] -15.2% | Potency [6] > 46 µM | Potency [7] > 9.22 µM | Potency [8] | Potency [9] | Potency [13] | activation [14] 3.06%

CCCCSCc1nc2nc(Cl)c(Cl)nc2[nH]1
inactive: Potency [1] > 11.4 µM | activity change, negative = inhibition [2] -2.19% | activity change, negative = inhibition [4] -24.8% | activity, negative = inhibition [5] -21.2% | Potency [6] > 46 µM | Potency [7] > 9.22 µM | Potency [8] | Potency [9]
active: Potency [3] 3.16 µM | Potency [10] 0.501 µM | Potency [11] 2 µM

CC(C)[C@@H]1OC(=O)C=CC=CC=CC=CC=CC[C@@H](O)[C@H](C)[C@@H](O)C[C@H](O)C[C@H](O)C[C@H](O)C[C@H](O)C[C@H](O)C[C@H](O)C=C[C@@H]1C
inactive: Potency [1] > 11.4 µM | activity change, negative = inhibition [2] 1.06% | activity change, negative = inhibition [3] -2.1% [at 2.29 µM] | activity change, negative = inhibition [4] 9.95% | activity, negative = inhibition [5] 8% | Potency [6] > 46 µM | Potency [7] > 9.22 µM | Potency [8] | Potency [9] | Potency [10] | Potency [11]

COc1cccc2[nH]c(-c3ccccn3)nc12
active: Potency [3] 0.794 µM | Potency [11] 2.51 µM
inactive: Potency [1] > 11.4 µM | activity change, negative = inhibition [2] -2.26% | activity change, negative = inhibition [4] 1.67% | activity, negative = inhibition [5] 4.98% | Potency [6] > 46 µM | Potency [7] > 9.22 µM | Potency [8] | Potency [9] | Potency [10] | Potency [13]

N#C/C(=C\Nc1ccccn1)C(=O)c1ccco1
active: Potency [10] 3.16 µM
inactive: Potency [1] > 11.4 µM | activity change, negative = inhibition [2] 2.96% | Potency [3] | activity change, negative = inhibition [4] 2.59% | activity, negative = inhibition [5] 3.37% | Potency [6] > 46 µM | Potency [7] > 9.22 µM | Potency [8] | Potency [9] | activation [14] -12.2%

BrC(c1cccc2ccccc12)c1cccc2ccccc12
inactive: Potency [1] > 11.4 µM | activity change, negative = inhibition [2] 0.329% | activity change, negative = inhibition [4] -5.96% | activity, negative = inhibition [5] -2.07% | Potency [6] > 46 µM | Potency [7] > 9.22 µM | Potency [8] | Potency [9]
active: Potency [3] 1.26 µM | Potency [10] 3.16 µM | Potency [11] 1.26 µM

O=C(O)c1c(Cl)c(Cl)c(Cl)c(Cl)c1C(=O)Nc1ccc2cn[nH]c2c1
inactive: Potency [1] > 11.4 µM | activity change, negative = inhibition [2] 1.63% | activity change, negative = inhibition [4] 4.49% | activity, negative = inhibition [5] 20.7% | Potency [6] > 46 µM | Potency [7] > 9.22 µM | Potency [8] | Potency [9] | Potency [13]
active: Potency [3] 0.2 µM | Potency [10] 0.0794 µM
